Measurements as given in article PMC7862700, “An all-to-all approach to the identification of sequence-specific readers for epigenetic DNA modifications on cytosine”.

How the values were obtained:
Experiment in all cases: DAPPL (digital affinity profiling via proximity ligation, sequencing); 10 mM Tris-HCl pH 7.5, 50 mM NaCl, 1 mM DTT, 4% glycerol, room temperature, 30 min; GST-TFs on glutathione beads, 16-mer random dsDNA library, 0.1% formaldehyde crosslink after washing; high values mean tight binding
[1] = target: T1, FLI1 (Homo sapiens, UniProt Q01543 1-452); settings: protein: recombinant; tags: N-terminal GST; dsDNA, one strand shown
T1 sequence: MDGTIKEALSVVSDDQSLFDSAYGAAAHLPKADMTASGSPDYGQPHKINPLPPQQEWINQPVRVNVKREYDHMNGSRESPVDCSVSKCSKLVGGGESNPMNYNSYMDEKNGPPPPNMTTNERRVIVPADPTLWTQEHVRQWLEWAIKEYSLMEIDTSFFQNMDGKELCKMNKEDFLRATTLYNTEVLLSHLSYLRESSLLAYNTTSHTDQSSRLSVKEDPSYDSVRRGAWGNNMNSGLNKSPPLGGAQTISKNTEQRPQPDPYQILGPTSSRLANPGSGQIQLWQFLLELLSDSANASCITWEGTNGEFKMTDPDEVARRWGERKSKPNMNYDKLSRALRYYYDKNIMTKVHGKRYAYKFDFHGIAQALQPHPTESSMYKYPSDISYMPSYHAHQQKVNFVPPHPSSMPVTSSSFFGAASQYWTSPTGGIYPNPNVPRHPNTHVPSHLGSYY
In short: (§1)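 GST fusions of human transcription factors were expressed in yeast and captured with glutathione beads. Once given DNA barcodes and pooled alongside a tag-only sample, they were incubated for 30 min at room temperature with 200 nmole of a random double-stranded 16-mer DNA library in Tris/NaCl/DTT/glycerol buffer, then washed, crosslinked (0.1% formaldehyde), proximity-ligated, PCR-amplified and sequenced on an Illumina NextSeq500. The binding signal of each hexamer is its read frequency for a factor divided by its frequency for the tag-only sample.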

[2] = target: T2, ELK1 (Homo sapiens, UniProt P19419 1-428); settings: protein: recombinant; tags: N-terminal GST; dsDNA, one strand shown
T2 sequence: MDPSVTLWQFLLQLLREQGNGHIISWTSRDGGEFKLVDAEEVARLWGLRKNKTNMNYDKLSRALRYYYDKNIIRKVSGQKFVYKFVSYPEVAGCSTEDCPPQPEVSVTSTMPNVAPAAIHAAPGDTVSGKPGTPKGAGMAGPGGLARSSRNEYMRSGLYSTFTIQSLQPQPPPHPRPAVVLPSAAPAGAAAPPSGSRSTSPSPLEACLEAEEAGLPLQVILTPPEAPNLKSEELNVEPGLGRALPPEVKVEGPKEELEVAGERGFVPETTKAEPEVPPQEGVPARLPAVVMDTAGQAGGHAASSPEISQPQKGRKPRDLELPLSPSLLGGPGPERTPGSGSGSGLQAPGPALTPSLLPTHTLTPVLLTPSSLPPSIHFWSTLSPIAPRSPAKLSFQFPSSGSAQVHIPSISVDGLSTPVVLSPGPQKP
In short: as §1

[3] = target: T3, GABPA (Homo sapiens, UniProt Q06546 1-454); settings: protein: recombinant; tags: N-terminal GST; dsDNA, one strand shown
T3 sequence: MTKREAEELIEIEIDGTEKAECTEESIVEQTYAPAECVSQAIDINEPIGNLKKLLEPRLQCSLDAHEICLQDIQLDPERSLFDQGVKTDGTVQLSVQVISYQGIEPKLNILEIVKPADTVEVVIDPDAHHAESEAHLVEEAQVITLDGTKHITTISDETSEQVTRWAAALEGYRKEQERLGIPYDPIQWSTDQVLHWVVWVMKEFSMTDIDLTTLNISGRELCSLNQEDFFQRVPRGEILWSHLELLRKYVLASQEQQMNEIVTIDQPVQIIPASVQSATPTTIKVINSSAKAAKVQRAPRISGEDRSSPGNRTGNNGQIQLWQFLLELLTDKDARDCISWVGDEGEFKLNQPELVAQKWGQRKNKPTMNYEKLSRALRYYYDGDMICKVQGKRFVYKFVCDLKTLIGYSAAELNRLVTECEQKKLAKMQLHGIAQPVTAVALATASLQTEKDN
In short: as §1

[4] = target: T4, ERG (Homo sapiens, UniProt P11308 1-479); settings: protein: recombinant; tags: N-terminal GST; dsDNA, one strand shown
T4 sequence: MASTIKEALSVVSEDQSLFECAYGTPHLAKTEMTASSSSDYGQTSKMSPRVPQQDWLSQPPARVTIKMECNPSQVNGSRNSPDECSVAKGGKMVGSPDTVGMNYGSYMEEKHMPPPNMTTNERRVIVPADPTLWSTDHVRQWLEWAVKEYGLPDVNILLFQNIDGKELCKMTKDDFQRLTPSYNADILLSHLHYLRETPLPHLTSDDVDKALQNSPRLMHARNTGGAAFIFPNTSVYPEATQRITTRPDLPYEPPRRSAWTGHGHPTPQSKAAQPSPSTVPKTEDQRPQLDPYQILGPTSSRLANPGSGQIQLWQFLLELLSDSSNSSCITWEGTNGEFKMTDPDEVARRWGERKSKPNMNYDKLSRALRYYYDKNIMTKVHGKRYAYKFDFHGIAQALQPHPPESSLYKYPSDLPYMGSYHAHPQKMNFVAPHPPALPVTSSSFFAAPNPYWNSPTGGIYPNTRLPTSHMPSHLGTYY
In short: as §1

[5] = target: ELF1 (Homo sapiens, UniProt P32519 1-619); settings: protein: recombinant; tags: N-terminal GST; dsDNA, one strand shown
In short: as §1

[6] = target: T5, EHF (Homo sapiens, UniProt Q9NZC4 1-300); settings: protein: recombinant; tags: N-terminal GST; dsDNA, one strand shown
T5 sequence: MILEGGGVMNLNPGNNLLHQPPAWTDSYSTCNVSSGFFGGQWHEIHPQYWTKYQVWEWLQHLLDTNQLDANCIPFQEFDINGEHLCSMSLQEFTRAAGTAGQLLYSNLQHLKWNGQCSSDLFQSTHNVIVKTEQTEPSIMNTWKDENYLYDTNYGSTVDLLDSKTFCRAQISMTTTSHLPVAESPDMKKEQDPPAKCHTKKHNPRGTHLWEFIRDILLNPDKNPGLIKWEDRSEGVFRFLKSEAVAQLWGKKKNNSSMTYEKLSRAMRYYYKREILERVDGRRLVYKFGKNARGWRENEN
In short: as §1

[7] = target: SPI1 (Homo sapiens, UniProt P17947 1-270); settings: protein: recombinant; tags: N-terminal GST; dsDNA, one strand shown
In short: as §1

[8] = target: SPIB (Homo sapiens, UniProt Q01892 1-262); settings: protein: recombinant; tags: N-terminal GST; dsDNA, one strand shown
In short: as §1

[9] = target: T6, ELK3 (Homo sapiens, UniProt P41970 1-407); settings: protein: recombinant; tags: N-terminal GST; dsDNA, one strand shown
T6 sequence: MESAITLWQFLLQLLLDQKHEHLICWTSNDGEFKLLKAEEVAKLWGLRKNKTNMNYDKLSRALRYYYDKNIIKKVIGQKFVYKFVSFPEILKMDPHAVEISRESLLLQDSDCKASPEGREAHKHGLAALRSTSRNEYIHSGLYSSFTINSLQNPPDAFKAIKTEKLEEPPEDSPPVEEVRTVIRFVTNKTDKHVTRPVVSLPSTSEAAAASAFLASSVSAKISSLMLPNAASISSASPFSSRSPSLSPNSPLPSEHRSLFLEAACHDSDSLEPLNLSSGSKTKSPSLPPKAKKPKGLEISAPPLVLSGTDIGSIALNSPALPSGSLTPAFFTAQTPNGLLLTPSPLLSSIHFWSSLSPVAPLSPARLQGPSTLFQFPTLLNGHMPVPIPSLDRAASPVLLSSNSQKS
In short: as §1

[10] = target: T7, FEV (Homo sapiens, UniProt Q99581 1-238); settings: protein: recombinant; tags: N-terminal GST; dsDNA, one strand shown
T7 sequence: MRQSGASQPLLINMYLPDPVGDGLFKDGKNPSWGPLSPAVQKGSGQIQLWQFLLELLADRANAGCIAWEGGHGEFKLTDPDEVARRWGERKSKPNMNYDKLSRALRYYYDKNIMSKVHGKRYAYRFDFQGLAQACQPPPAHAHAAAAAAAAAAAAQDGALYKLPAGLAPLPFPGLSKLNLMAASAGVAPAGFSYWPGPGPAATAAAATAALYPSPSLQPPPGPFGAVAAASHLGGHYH
In short: as §1

[11] = target: ETV5 (Homo sapiens, UniProt P41161 1-510); settings: protein: recombinant; tags: N-terminal GST; dsDNA, one strand shown
In short: as §1

[12] = target: HSF1 (Homo sapiens, UniProt Q00613 1-529); settings: protein: recombinant; tags: N-terminal GST; chain copies: 3; dsDNA, one strand shown
In short: as §1

[13] = target: T8, SPIC (Homo sapiens, UniProt Q8N5J4 1-248); settings: protein: recombinant; tags: N-terminal GST; dsDNA, one strand shown
T8 sequence: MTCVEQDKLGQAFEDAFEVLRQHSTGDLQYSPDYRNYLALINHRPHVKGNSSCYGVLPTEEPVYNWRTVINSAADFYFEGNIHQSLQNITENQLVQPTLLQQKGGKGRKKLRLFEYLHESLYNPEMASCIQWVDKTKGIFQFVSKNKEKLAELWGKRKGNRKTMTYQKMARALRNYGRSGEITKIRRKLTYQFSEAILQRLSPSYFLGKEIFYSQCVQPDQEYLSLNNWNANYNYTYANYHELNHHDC
In short: as §1

[14] = target: ELF4 (Homo sapiens, UniProt Q99607 1-663); settings: protein: recombinant; tags: N-terminal GST; dsDNA, one strand shown
In short: as §1

[15] = target: T9, ELK4 (Homo sapiens, UniProt P28324-2 1-405); settings: protein: recombinant; tags: N-terminal GST; dsDNA, one strand shown
T9 sequence: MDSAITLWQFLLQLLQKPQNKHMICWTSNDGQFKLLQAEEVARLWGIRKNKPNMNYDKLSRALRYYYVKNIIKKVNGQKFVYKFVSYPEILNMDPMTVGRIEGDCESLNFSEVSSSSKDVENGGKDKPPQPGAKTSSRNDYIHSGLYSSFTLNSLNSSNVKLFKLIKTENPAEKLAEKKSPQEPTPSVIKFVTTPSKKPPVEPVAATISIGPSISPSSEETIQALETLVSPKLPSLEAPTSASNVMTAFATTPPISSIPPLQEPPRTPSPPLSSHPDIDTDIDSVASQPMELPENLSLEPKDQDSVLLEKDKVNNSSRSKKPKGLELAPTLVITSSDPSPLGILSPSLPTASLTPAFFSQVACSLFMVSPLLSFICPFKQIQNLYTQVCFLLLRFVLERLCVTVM
In short: as §1

[16] = target: T10, ETV2 (Homo sapiens, UniProt O00321 1-342); settings: protein: recombinant; tags: N-terminal GST; dsDNA, one strand shown
T10 sequence: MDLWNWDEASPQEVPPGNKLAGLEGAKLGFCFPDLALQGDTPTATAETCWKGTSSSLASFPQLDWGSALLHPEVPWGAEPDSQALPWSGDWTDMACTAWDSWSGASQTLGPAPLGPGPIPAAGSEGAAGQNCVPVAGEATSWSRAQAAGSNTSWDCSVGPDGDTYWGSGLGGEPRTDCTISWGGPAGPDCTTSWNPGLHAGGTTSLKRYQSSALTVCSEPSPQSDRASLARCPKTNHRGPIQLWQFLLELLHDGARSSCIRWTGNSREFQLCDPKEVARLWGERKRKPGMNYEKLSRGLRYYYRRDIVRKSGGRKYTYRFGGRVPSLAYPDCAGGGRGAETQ
In short: as §1

[17] = target: T11, ELF3 (Homo sapiens, UniProt P78545 1-371); settings: protein: recombinant; tags: N-terminal GST; dsDNA, one strand shown
T11 sequence: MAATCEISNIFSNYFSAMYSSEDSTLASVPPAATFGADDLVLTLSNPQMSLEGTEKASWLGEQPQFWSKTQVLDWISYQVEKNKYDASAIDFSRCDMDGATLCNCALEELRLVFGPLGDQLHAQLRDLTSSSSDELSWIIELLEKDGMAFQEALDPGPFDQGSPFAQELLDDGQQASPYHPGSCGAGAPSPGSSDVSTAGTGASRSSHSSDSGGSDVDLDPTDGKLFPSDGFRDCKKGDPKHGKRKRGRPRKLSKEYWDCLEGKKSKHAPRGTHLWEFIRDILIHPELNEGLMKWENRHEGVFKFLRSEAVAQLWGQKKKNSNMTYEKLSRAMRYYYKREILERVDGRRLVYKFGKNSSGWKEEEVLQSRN
In short: as §1

[18] = target: CRX (Homo sapiens, UniProt O43186 1-299); settings: protein: recombinant; tags: N-terminal GST; dsDNA, one strand shown
In short: as §1

[19] = target: ETV1 (Homo sapiens, UniProt P50549 1-477); settings: protein: recombinant; tags: N-terminal GST; dsDNA, one strand shown
In short: as §1

ETV1, sequence (P50549 whole entry): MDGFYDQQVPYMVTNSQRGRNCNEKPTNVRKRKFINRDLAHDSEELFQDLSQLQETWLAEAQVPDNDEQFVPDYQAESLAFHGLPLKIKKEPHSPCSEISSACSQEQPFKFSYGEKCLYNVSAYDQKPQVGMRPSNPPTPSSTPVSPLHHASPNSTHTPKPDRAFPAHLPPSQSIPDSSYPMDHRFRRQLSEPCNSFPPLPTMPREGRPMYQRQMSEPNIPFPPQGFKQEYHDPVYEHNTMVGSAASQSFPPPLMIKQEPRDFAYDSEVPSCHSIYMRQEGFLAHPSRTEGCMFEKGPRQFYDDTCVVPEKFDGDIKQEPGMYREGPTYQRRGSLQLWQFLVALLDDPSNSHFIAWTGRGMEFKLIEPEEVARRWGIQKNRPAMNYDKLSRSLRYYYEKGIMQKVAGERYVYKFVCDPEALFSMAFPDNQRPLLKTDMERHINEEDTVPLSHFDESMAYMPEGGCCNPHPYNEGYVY
ETV5, sequence (P41161 whole entry): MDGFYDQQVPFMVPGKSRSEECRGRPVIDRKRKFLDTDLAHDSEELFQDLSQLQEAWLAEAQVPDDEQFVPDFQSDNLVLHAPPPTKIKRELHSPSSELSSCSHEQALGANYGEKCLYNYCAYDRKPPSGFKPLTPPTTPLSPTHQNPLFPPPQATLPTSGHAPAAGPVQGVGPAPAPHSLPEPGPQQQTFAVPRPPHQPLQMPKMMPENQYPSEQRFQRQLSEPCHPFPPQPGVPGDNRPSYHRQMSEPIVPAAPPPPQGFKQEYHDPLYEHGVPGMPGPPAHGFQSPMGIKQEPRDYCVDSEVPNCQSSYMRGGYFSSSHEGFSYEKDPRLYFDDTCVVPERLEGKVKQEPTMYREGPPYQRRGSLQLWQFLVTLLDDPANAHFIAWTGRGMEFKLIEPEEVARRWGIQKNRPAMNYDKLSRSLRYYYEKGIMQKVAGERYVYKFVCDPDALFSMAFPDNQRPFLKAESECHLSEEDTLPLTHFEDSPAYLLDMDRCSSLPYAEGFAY
ELF4, sequence (Q99607 whole entry): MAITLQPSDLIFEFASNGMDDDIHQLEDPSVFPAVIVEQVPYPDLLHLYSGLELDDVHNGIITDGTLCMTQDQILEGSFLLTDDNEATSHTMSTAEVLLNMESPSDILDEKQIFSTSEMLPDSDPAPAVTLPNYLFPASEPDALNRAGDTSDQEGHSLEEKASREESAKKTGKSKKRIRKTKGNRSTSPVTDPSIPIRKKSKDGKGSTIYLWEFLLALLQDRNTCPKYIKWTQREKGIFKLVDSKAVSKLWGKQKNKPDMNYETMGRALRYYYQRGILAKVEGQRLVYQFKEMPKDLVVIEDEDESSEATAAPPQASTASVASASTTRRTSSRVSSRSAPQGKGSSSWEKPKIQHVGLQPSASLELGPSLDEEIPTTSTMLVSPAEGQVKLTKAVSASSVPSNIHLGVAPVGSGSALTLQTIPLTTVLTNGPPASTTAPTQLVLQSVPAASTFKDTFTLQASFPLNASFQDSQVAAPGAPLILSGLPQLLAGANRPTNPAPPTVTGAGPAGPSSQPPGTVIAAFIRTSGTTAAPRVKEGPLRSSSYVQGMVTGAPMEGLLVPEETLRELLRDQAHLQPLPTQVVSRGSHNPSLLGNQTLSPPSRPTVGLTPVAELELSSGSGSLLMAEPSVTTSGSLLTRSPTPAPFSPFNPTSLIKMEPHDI
CRX, sequence (O43186 whole entry): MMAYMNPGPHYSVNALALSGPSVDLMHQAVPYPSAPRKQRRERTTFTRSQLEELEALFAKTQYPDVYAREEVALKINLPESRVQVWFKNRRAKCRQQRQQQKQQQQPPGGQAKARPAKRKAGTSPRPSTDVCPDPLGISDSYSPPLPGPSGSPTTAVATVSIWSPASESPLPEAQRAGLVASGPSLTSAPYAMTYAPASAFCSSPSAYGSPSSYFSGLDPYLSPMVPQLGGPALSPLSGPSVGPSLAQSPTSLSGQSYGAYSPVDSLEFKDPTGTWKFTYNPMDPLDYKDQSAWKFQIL
ELF1, sequence (P32519 whole entry): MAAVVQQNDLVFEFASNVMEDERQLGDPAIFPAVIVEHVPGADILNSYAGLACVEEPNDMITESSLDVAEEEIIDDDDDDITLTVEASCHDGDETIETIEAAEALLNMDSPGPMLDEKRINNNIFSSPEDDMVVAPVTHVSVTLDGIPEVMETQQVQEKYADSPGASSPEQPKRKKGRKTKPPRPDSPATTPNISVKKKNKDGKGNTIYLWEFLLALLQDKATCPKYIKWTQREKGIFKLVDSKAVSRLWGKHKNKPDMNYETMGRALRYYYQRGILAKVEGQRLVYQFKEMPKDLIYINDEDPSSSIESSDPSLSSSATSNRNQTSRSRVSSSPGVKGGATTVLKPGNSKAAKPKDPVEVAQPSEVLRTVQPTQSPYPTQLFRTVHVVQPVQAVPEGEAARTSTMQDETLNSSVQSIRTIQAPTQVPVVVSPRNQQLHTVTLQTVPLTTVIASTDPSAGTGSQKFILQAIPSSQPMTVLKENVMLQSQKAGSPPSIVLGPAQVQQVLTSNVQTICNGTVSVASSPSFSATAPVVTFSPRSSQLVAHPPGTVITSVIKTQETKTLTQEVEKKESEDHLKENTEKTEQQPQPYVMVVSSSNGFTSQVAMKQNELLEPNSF
SPIB, sequence (Q01892 whole entry): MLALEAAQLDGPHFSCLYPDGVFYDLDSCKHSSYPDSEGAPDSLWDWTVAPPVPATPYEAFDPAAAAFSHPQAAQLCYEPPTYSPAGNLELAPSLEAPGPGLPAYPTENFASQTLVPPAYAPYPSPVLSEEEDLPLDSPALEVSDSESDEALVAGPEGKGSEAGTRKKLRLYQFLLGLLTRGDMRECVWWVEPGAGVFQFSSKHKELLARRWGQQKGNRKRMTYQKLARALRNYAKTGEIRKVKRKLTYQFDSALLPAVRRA
HSF1, sequence (Q00613 whole entry): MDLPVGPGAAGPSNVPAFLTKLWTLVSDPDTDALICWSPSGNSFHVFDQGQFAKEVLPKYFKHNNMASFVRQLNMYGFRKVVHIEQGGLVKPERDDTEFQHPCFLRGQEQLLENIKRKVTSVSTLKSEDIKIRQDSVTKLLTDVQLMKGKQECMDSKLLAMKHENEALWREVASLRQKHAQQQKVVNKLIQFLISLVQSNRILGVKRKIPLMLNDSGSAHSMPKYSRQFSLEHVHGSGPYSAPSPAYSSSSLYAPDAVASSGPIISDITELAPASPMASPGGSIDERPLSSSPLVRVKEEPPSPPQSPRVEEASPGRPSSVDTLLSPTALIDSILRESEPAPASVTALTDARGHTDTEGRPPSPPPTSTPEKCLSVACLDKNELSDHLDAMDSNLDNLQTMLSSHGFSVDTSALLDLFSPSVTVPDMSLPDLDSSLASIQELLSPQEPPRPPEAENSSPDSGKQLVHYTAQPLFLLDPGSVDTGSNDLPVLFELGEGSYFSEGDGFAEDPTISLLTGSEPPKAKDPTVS

Q: Which results are given for TCCCCA?
A: binding signal [1]: 1.38 fold enrichment (6-mer frequency, TF over GST control); binding signal [2]: 1.29 fold enrichment (6-mer frequency, TF over GST control); binding signal [3]: 1.21 fold enrichment (6-mer frequency, TF over GST control); binding signal [4]: 1.42 fold enrichment (6-mer frequency, TF over GST control); binding signal [5]: 1.39 fold enrichment (6-mer frequency, TF over GST control); binding signal [6]: 1.45 fold enrichment (6-mer frequency, TF over GST control); binding signal [7]: 1.63 fold enrichment (6-mer frequency, TF over GST control); binding signal [8]: 1.16 fold enrichment (6-mer frequency, TF over GST control); binding signal [9]: 1.34 fold enrichment (6-mer frequency, TF over GST control); binding signal [10]: 1.33 fold enrichment (6-mer frequency, TF over GST control); binding signal [11]: 1.41 fold enrichment (6-mer frequency, TF over GST control); binding signal [12]: 1.3 fold enrichment (6-mer frequency, TF over GST control); binding signal [13]: 1.56 fold enrichment (6-mer frequency, TF over GST control); binding signal [14]: 1.39 fold enrichment (6-mer frequency, TF over GST control); binding signal [15]: 1.58 fold enrichment (6-mer frequency, TF over GST control); binding signal [16]: 1.51 fold enrichment (6-mer frequency, TF over GST control); binding signal [17]: 1.54 fold enrichment (6-mer frequency, TF over GST control); binding signal [18]: 1.43 fold enrichment (6-mer frequency, TF over GST control); binding signal [19]: 1.49 fold enrichment (6-mer frequency, TF over GST control)
